Laboratory results: PubChem BioAssay AID1159580 (chemical genetic matrix, 2015)
Among all 5,500 compounds or so, about 2,000 (36%) were called active. Inconclusive results (about 18%) are left out. No stated cut-off is given here; in the data, active means normalized growth mostly below about 0.91 (no sharp cut-off); inconclusive means no clear call, values can overlap the other calls; inactive means mostly above about 0.92. This is one part of the list.

Experiment: chemical genetic growth profiling, strain panel (AID 1159580);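 further: tested at 20 µM; growth read once vehicle control cultures reached saturation at 30 °C; 1 = growth at the plate median or of vehicle wells; lower values mean less growth of the strain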
Conditions: S. cerevisiae deletion strains, growth OD
[1] = locus YAR019C, strain CDC15, active compounds read low
[2] = locus YBL105C, strain PKC1, active compounds read low
[3] = locus YBR135W, strain CKS1, active compounds read low
[4] = locus YBR136W, strain MEC1, active compounds read low
[5] = locus YBR160W, strain CDC28, active compounds read low
[6] = locus YDL017W, strain CDC7, active compounds read low
[7] = locus YDL028C, strain MPS1, active compounds read low
[8] = locus YDL101C, strain DUN1, active compounds read low
[9] = locus YDL108W, strain KIN28, active compounds read low
[10] = locus YDL132W, strain cdc53, active compounds read low
[11] = locus YDL214C, strain PRR2, active compounds read low
[12] = locus YDR052C, strain DBF4, active compounds read low
[13] = locus YDR054C, strain cdc34, active compounds read low
[14] = locus YDR226W, strain ADK1, active compounds read low
[15] = locus YDR477W, strain SNF1, active compounds read low
[16] = locus YER123W, strain YCK3, active compounds read low
[17] = locus YER133W, strain GLC7, active compounds read low
[18] = locus YFL009W, strain cdc4, active compounds read low
[19] = locus YFL029C, strain CAK1, active compounds read low
[20] = locus YFR003C, strain YPI1, active compounds read low
[21] = locus YFR019W, strain FAB1, active compounds read low
[22] = locus YFR028C, strain CDC14, active compounds read low
[23] = locus YGR040W, strain KSS1, active compounds read low
[24] = locus YGR052W, strain FMP48, active compounds read low
[25] = locus YGR092W, strain DBF2, active compounds read low
[26] = locus YHR030C, strain SLT2, active compounds read low
[27] = locus YHR079C, strain IRE1, active compounds read low
[28] = locus YHR082C, strain KSP1, active compounds read low
[29] = locus YHR205W, strain SCH9, active compounds read low
[30] = locus YIL147C, strain SLN1, active compounds read low
[31] = locus YJL095W, strain BCK1, active compounds read low
[32] = locus YJL157C, strain FAR1, active compounds read low
[33] = locus YJR016C, strain ILV3, active compounds read low
[34] = locus YJR066W, strain TOR1 (second series), active compounds read low
[35] = locus YJR066W, strain TOR1, active compounds read low
[36] = locus YKL048C, strain ELM1, active compounds read low
[37] = locus YKL067W, strain YNK1, active compounds read low
[38] = locus YKL101W, strain HSL1, active compounds read low
[39] = locus YKL193C, strain SDS22, active compounds read low
[40] = locus YKL203C, strain TOR2, active compounds read low
[41] = locus YLR113W, strain HOG1, active compounds read low
[42] = locus YLR133W, strain CKI1, active compounds read low
[43] = locus YLR403W, strain SFP1, active compounds read low
[44] = locus YML070W, strain DAK1, active compounds read low
[45] = locus YMR001C, strain CDC5, active compounds read low
[46] = locus YMR205C, strain PFK2 (second series), active compounds read low
[47] = locus YMR277W, strain FCP1, active compounds read low
[48] = locus YNL006W, strain LST8, active compounds read low
[49] = locus YNL020C, strain ARK1, active compounds read low
[50] = locus YNL161W, strain CBK1, active compounds read low
[51] = locus YNL183C, strain NPR1, active compounds read low
[52] = locus YNL207W, strain RIO2, active compounds read low
[53] = locus YNL222W, strain SSU72, active compounds read low
[54] = locus YNL307C, strain MCK1 (second series), active compounds read low
[55] = locus YOL078W, strain AVO1, active compounds read low
[56] = locus YOL136C, strain PFK27, active compounds read low
[57] = locus YOR061W, strain CKA2, active compounds read low
[58] = locus YOR119C, strain RIO1, active compounds read low
[59] = locus YOR231W, strain MKK1, active compounds read low
[60] = locus YOR329C, strain SCD5, active compounds read low
[61] = locus YPL031C, strain PHO85, active compounds read low
[62] = locus YPL153C, strain RAD53, active compounds read low
[63] = locus YPL204W, strain HRR25, active compounds read low
[64] = locus YPL209C, strain IPL1, active compounds read low
[65] = locus YPL256C, strain CLN2, active compounds read low
[66] = locus YPR025C, strain CCL1, active compounds read low
[67] = locus YPR106W, strain ISR1, active compounds read low
[68] = locus YPR111W, strain DBF20, active compounds read low
[69] = strain NNK1, active compounds read low
[70] = strain TSCII, active compounds read low

Measured: normalized growth

O=C1Nc2ccccc2/C1=C\c1c[nH]c2ccccc12
active: [1] 0.472 | [2] 0.627 | [4] 0.88 | [5] 0.843 | [6] 0.717 | [8] 0.491 | [10] 0.628 | [11] 0.289 | [12] 0.91 | [13] 0.432 | [14] 0.84 | [15] 0.135 | [16] 0.249 | [17] 0.202 | [18] 0.526 | [19] 0.472 | [20] 0.894 | [21] 0.168 | [22] 0.753 | [23] 0.164 | [24] 0.126 | [25] 0.109 | [26] 0.101 | [27] 0.1 | [28] 0.136 | [29] 0.0414 | [30] 0.814 | [31] 0.0968 | [32] 0.239 | [34] 0.111 | [35] 0.111 | [36] 0.325 | [37] 0.407 | [38] 0.242 | [39] 0.618 | [40] 0.123 | [41] 0.118 | [42] 0.19 | [43] 0.108 | [44] 0.219 | [45] 0.781 | [46] 0.401 | [47] 0.548 | [48] 0.454 | [49] 0.19 | [50] 0.639 | [51] 0.133 | [52] 0.605 | [53] 0.674 | [54] 0.134 | [55] 0.609 | [56] 0.254 | [57] 0.244 | [58] 0.154 | [59] 0.125 | [60] 0.612 | [61] 0.112 | [62] 0.124 | [63] 0.125 | [64] 0.694 | [65] 0.128 | [66] 0.753 | [67] 0.863 | [69] 0.527 | [70] 0.384
inactive: [3] 0.926 | [7] 0.927 | [9] 0.924 | [33] 0.914 | [68] 0.93

O=C1Nc2ccccc2/C1=C\c1cccc2ccccc12
inactive: [1] 0.97 | [2] 0.955 | [3] 0.971 | [4] 0.97 | [5] 0.977 | [6] 0.963 | [7] 0.972 | [8] 0.985 | [9] 0.969 | [10] 0.965 | [11] 0.815 | [12] 0.976 | [13] 0.982 | [14] 0.96 | [15] 0.773 | [16] 0.777 | [17] 0.809 | [18] 0.98 | [19] 0.964 | [20] 0.972 | [21] 0.904 | [22] 0.972 | [23] 0.792 | [24] 0.807 | [25] 0.708 | [27] 0.73 | [28] 0.741 | [29] 0.668 | [30] 0.968 | [31] 0.718 | locus YJL128C, strain PBS2, active compounds read low 0.914 | [32] 0.796 | [33] 0.966 | [34] 0.738 | [35] 0.798 | [36] 0.886 | [37] 0.855 | [38] 0.816 | [39] 0.968 | [40] 0.857 | [42] 0.803 | [43] 0.727 | [44] 0.803 | [45] 0.957 | [46] 0.862 | [47] 0.963 | [48] 0.964 | [49] 0.784 | [50] 0.96 | [51] 0.784 | [52] 0.958 | [53] 0.971 | [54] 0.752 | [55] 0.973 | [56] 0.808 | [57] 0.867 | [58] 0.885 | [59] 0.807 | [60] 0.966 | [61] 0.738 | [62] 0.78 | [63] 0.699 | [64] 0.967 | [66] 0.972 | [67] 0.959 | [68] 0.949 | [69] 0.953 | [70] 0.965
active: [26] 0.663 | [41] 0.667 | [65] 0.694
